Screening data deposited in PubChem BioAssay by National Center for Advancing Translational Sciences (NCATS).
An excerpt weighted towards active compounds, which were near 16% of everything screened.
TDP1 block: qHTS Assay for Inhibitors of Tyrosyl-DNA Phosphodiesterase (TDP1); recombinant TDP1, AlphaScreen DNA substrate cleavage; AID 485290, 2010; 0.28% of 350,000 active; Potency, µM (titrated, usually from 130 µM), inactives show at the top dose activity change, negative = inhibition, usual class: inhibitors; Tyrosyl-DNA phosphodiesterase 1 (Homo sapiens), Q9NUW8; also: potency is read from the fitted curve at half-maximal effect; % is scaled to controls: 0 for no effect and ±100 for the full control effect; nearly all actives have a fitted effect of over 40% in size
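Compounds were preincubated with Tdp1 (1 nM final) for 15 min at room temperature before substrate (15 nM final) started a 5 min reaction; beads (10 ug/ml final) were then added for 10 min before AlphaScreen detection.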
TDP1 cell noCPT: qHTS for Inhibitors of human tyrosyl-DNA phosphodiesterase 1 (TDP1): qHTS in cells in absence of CPT; Potency, µM (top dose mostly 46.2 µM), without a hit: top-dose activity change, negative = growth inhibition, actives largely listed as inhibitors; DT40 Tdp1-/- hTDP1 cells, no CPT, ATP luminescence, 48 h; 15% of 420,000 active; also: potency is read from the fitted curve at half-maximal effect; % is scaled to controls: 0 for no effect and ±100 for the full control effect; nearly all actives have a fitted effect of over 55% in size
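Luminescent ATP content (CellTiter-Glo) served as the growth readout. Knockout chicken DT40 cells expressing human TDP1 were exposed to compounds without camptothecin for a minimum 48 hr at 37 °C.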
miR-21 act: qHTS Assay for Modulators of miRNAs and/orActivators of miR-21; HeLa miR-21 FLuc reporter, luciferase, 48 h; Potency, µM (doses to about 38.3 µM), without a hit: at the top dose activity change, positive = activation, most hits filed as activators; 340,000 tested, under 10 active;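 also: % of control where 0% means no effect; miR-21 action dims this reporter so a rising signal means less miR-21 action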
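Using DMEM plus 10% FBS, HeLa miR-21-FLuc cells are incubated with test compounds (final up to about 40uM) for 48 hours; firefly luciferase signal is then imaged following reagent-mediated lysis.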
uPA surface inh: qHTS for Inhibitors of Cell Surface uPA Generation; cell surface uPA generation assay, qHTS; Potency, µM (doses to about 38.3 µM), inactives show at the top dose activity change, negative = inhibition, most hits filed as inhibitors; 0.31% of 330,000 active; active = well fitted inhibition curve with a large enough effect; inconclusive = small, poorly fitted or top-dose-only effect; inactive = no such curve, though single readings can be large or run the other way; tested in mouse RAW 264.7 cells; also: potency is read from the fitted curve at half-maximal effect; % is scaled to controls: 0 for no effect and ±100 for the full control effect; nearly all actives have a fitted effect of over 55% in size
DT40 TDP1 CPT: qHTS for Inhibitors of human tyrosyl-DNA phosphodiesterase 1 (TDP1): qHTS in cells in presence of CPT; Potency, µM (highest dose often 46.2 µM), for the others: at the highest dose activity change, negative = growth inhibition, most hits filed as inhibitors; 12% of 420,000 active; chicken DT40 Tdp1-/-;hTDP1 cells + 20 nM CPT, ATP luminescence, 48 h; also: potency is read from the fitted curve at half-maximal effect; % is scaled to controls: 0 for no effect and ±100 for the full control effect; nearly all actives have a fitted effect of over 55% in size
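Cell growth measured by CellTiter-Glo luminescence after a minimum 48 h, 37 C compound exposure with 20 nM CPT in Tdp1-knockout DT40 cells stably expressing hTDP1, seeded 400/well; qHTS titration format.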
Starred values were filed as active, the others as inactive; ? = inconclusive; · = not tested or not shown; [ ] = another dose, or the depositor's remark. Unless noted, calls follow the shape of the dose curve; as a rule, active = well fitted curve in the direction sought with a large enough effect; inconclusive = small, poorly fitted or top-dose-only effect, or another doubt; inactive = no such curve, though single readings can be large; an effect the other way counts as inactive or inconclusive.

SMILES	TDP1 block	TDP1 cell noCPT	miR-21 act	uPA surface inh	DT40 TDP1 CPT
COc1ccc(NC(=O)CCc2nc(-c3ccc(C)cc3)no2)cc1Cl	-4%	16µM*	-7%	-3%	16µM*
C/C(=N\NC(=O)c1c(Br)c(C)nn1C)c1ccc(NC(=O)c2ccoc2C)cc1	6%	23µM*	-40%	-1%	-3%
CC(O)[C@H]1CN=C(N)N1CC1CCCCC1 (stereo not given in full)	·	-21%	·	5%	?
O=c1c2cc(N3CCOCC3)ccc2[nH]c(=S)n1Cc1cccc(Cl)c1	3%	?	-1%	2%	21µM*
Cc1ccc(S(=O)(=O)N2CCCCC2)cc1NC(=O)COC(=O)c1ccccc1F	-1%	-17%	-1%	-1%	-23%
Cc1ccc(-n2nc3c(=O)n(CCCC(=O)NCc4ccccc4C)nc(C)c3c2C)cc1	0%	21µM*	1%	?	21µM*
COc1ccc(C(=O)/C(=C\c2ccco2)N2C=CC=CC2=C(C#N)C#N)cc1	6%	0.65µM*	?	2%	0.65µM*
O=C(c1ccc(S(=O)(=O)N2CCc3ccccc3C2)cc1)N1CCCCC1	-5%	26µM*	3%	8%	?
Cc1nc(N2C(=O)c3oc4ccccc4c(=O)c3C2c2ccccc2F)sc1C (stereo not given)	-3%	-5%	-14%	·	2%
O=C(Cn1cc(C(F)(F)F)ccc1=O)N/N=C/c1ccc(F)cc1	-8%	-27%	0%	1%	23%
Cc1ccc(S(=O)(=O)N(C)C)cc1NC(=O)c1cc(S(=O)(=O)N2CCCCC2)ccc1N1CCOCC1	-9%	12µM*	·	-6%	?
CCN1C(=NCC(C)C)N[C@@H](c2cccc(C(F)(F)F)c2)C(C(=O)OC)=C1C	·	21µM*	17%	-18%	?
Cc1ccc(CNc2ccc([N+](=O)[O-])cc2C(N)=O)cc1	0%	-21%	·	3%	-24%
COc1cc(Cl)ccc1OCc1cc(C(=O)NC(C)Cc2cnccn2)no1 (stereo not given)	2%	-26%	-52%	-18%	-22%
CCOc1cc(C(c2c(C)[nH]n(-c3ccccc3)c2=O)c2c(C)[nH]n(-c3ccccc3)c2=O)ccc1O	2%[12.3 µM]	5.2µM*	12%	·	?
CCc1ccc(NC(=O)CC2C(=O)N(c3ccc(OC)cc3)C(=O)N2CCOC)cc1 (stereo not given)	·	11%	-7%	-8%	-9%
CC(C)(C)c1ccc2c(c1)OC(C(=O)N/N=C/c1ccc([N+](=O)[O-])o1)CO2 (stereo not given)	8%	12µM*	4%	-7%	16µM*
CCC1(C)Cc2c(sc3nc(SC)n(Cc4ccccc4)c(=O)c23)CO1 (stereo not given)	7%	13µM*	-8%	-1%	13µM*
CCOC(=O)c1cccc(NC(=O)CCc2c(C)nn(-c3ccc(N4CCOCC4)nn3)c2C)c1	3%	?	-1%	·	29µM*
CCN(CC)c1ccc(/C=N/OCC(=O)N2CCCc3ccccc32)cc1	2%	?	-6%	-15%	?
COc1ccc(C(C)NC(=O)c2ccc([N+](=O)[O-])cc2)cc1OC (stereo not given)	4%	0.52µM*	-6%	-7%	0.92µM*
COc1cc(/C(C)=N/NC(=O)CSc2nncn2C)ccc1OCc1ccccc1Cl	0%	-8%	-73%	7%	-10%
